# Measured values as given in PubChem BioAssay AID1159580 (chemical genetic matrix, 2015).
# “And” between values parts separate entries of the source, which are not always exact repeats. Equal values may be shown once. Out of some 5,500 compounds screened, about 2,000 (36%) were called active. Inconclusive results (about 18%) are left out. This is one part of the list. Unmarked numbers belong to inactive results. Rule as the data show it: active = normalized growth mostly below about 0.91 (no sharp cut-off); inconclusive = no clear call, values can overlap the other calls; inactive = mostly above about 0.92.
# Experiment: chemical genetic growth profiling, strain panel (AID 1159580);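 also: tested at 20 µM; growth read once vehicle control cultures reached saturation at 30 °C; 1 = growth at the plate median or of vehicle wells; lower values mean less growth of the strain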
# Conditions: S. cerevisiae deletion strains, growth OD
smiles,measurement,setting,value
Cc1onc(-c2ccccc2)c1C(=O)NC1C(=O)N2[C@@H]1SC(C)(C)[C@@H]2C(=O)O (some centres not stated),normalized growth,"locus YAL013W, strain DEP1, active compounds read low",1.01
same,normalized growth,"locus YAL021C, strain ccr4, active compounds read low",1.02
same,normalized growth,"locus YAL026C, strain drs2, active compounds read low",1.01
same,normalized growth,"locus YAL030W, strain snc1, active compounds read low",1.02
same,normalized growth,"locus YBL061C, strain skt5, active compounds read low",1.02
same,normalized growth,"locus YBR009C, strain hhf1, active compounds read low",1.02
same,normalized growth,"locus YBR021W, strain FUR4, active compounds read low",0.99
same,normalized growth,"locus YBR023C, strain chs3, active compounds read low",1.02
same,normalized growth,"locus YBR171W, strain sec66, active compounds read low",1.02
same,normalized growth,"locus YBR229C, strain ROT2, active compounds read low",1
same,normalized growth,"locus YBR231C, strain swc5, active compounds read low",1.01
same,normalized growth,"locus YBR279W, strain paf1, active compounds read low",1.01
same,normalized growth,"locus YCL011C, strain gbp2, active compounds read low",1.03
same,normalized growth,"locus YCL016C, strain dcc1, active compounds read low",1.06
same,normalized growth,"locus YCL029C, strain bik1, active compounds read low",1.02
same,normalized growth,"locus YCL061C, strain MRC1, active compounds read low",1.02
same,normalized growth,"locus YCL069W, strain vba3, active compounds read low",1.02
same,normalized growth,"locus YCR088W, strain abp1, active compounds read low",1.02
same,normalized growth,"locus YDL005C, strain med2, active compounds read low",1.01
same,normalized growth,"locus YDL035C, strain GPR1, active compounds read low",1
same,normalized growth,"locus YDL040C, strain nat1, active compounds read low",1.01
same,normalized growth,"locus YDL074C, strain BRE1, active compounds read low",1.03
same,normalized growth,"locus YDL101C, strain DUN1, active compounds read low",1.02
same,normalized growth,"locus YDL134C, strain PPH21, active compounds read low",1
same,normalized growth,"locus YDL185W, strain tfp1, active compounds read low",1.01
same,normalized growth,"locus YDL192W, strain arf1, active compounds read low",1.01
same,normalized growth,"locus YDR001C, strain nth1, active compounds read low",1.01
same,normalized growth,"locus YDR069C, strain doa4, active compounds read low",1.01
same,normalized growth,"locus YDR101C, strain arx1, active compounds read low",1.01
same,normalized growth,"locus YDR137W, strain rgp1, active compounds read low",1.04
same,normalized growth,"locus YDR150W, strain NUM1, active compounds read low",1.01
same,normalized growth,"locus YDR159W, strain sac3, active compounds read low",1
same,normalized growth,"locus YDR162C, strain NBP2, active compounds read low",1.01
same,normalized growth,"locus YDR195W, strain ref2",0.996
same,normalized growth,"locus YDR297W, strain sur2, active compounds read low",1.01
same,normalized growth,"locus YDR318W, strain mcm21, active compounds read low",1.01
same,normalized growth,"locus YDR334W, strain swr1, active compounds read low",1.02
same,normalized growth,"locus YDR335W, strain msn5, active compounds read low",1.02
same,normalized growth,"locus YDR388W, active compounds read low",1.01
same,normalized growth,"locus YDR392W, strain spt3, active compounds read low",0.959
same,normalized growth,"locus YDR502C, strain sam2, active compounds read low",1.01
same,normalized growth,"locus YEL003W, strain gim4, active compounds read low",0.988
same,normalized growth,"locus YEL037C, strain rad23, active compounds read low",1.01
same,normalized growth,"locus YEL061C, strain CIN8 (second series), active compounds read low",1
same,normalized growth,"locus YEL061C, strain CIN8, active compounds read low",1.01
same,normalized growth,"locus YER015W, strain faa2, active compounds read low",1.01
same,normalized growth,"locus YER016W, strain bim1, active compounds read low",1.03
same,normalized growth,"locus YER110C, active compounds read low",1.01
same,normalized growth,"locus YER111C, strain swi4, active compounds read low",1.01
same,normalized growth,"locus YER155C, strain BEM2 (second series), active compounds read low",1.02
same,normalized growth,"locus YER155C, strain BEM2, active compounds read low",1.01
same,normalized growth,"locus YER167W, strain BCK2, active compounds read low",1.01
same,normalized growth,"locus YFR010W, strain ubp6, active compounds read low",1.01
same,normalized growth,"locus YGL078C, strain dbp3, active compounds read low",0.998
same,normalized growth,"locus YGL086W, strain mad1, active compounds read low",0.991
same,normalized growth,"locus YGL167C, strain pmr1, active compounds read low",1.02
same,normalized growth,"locus YGL173C, strain kem1, active compounds read low",1.01
same,normalized growth,"locus YGL227W, strain vid30, active compounds read low",1.02
same,normalized growth,"locus YGL240W, strain doc1, active compounds read low",1.02
same,normalized growth,"locus YGL248W, strain PDE1, active compounds read low",1
same,normalized growth,"locus YGL253W, strain hxk2, active compounds read low",1.02
same,normalized growth,"locus YGR078C, strain PAC10, active compounds read low",1.02
same,normalized growth,"locus YGR135W, strain pre9, active compounds read low",1.01
same,normalized growth,"locus YGR229C, strain SMI1, active compounds read low",1
same,normalized growth,"locus YGR252W, strain gcn5, active compounds read low",0.939
same,normalized growth,"locus YHR013C, strain ard1, active compounds read low",1.22 [resistant] (active)
same,normalized growth,"locus YHR027C, strain rpn1, active compounds read low",1.02
same,normalized growth,"locus YHR030C, strain SLT2, active compounds read low",1.01 and 0.989
same,normalized growth,"locus YHR079C, strain IRE1 (second series), active compounds read low",1.01
same,normalized growth,"locus YHR079C, strain IRE1, active compounds read low",0.965
same,normalized growth,"locus YHR094C, strain hxt1, active compounds read low",1.01
same,normalized growth,"locus YHR129C, strain ARP1, active compounds read low",1.01
same,normalized growth,"locus YHR142W, strain chs7, active compounds read low",1.02
same,normalized growth,"locus YHR200W, strain rpn10, active compounds read low",1.02
same,normalized growth,"locus YIL066C, strain RNR3, active compounds read low",1.01
same,normalized growth,"locus YIL073C, strain SPO22, active compounds read low",1.01
same,normalized growth,"locus YIL125W, strain kgd1, active compounds read low",1.01
same,normalized growth,"locus YIR030C, strain dcg1, active compounds read low",1.02
same,normalized growth,"locus YJL092W, strain hpr5, active compounds read low",1.02
same,normalized growth,"locus YJL095W, strain BCK1 (second series), active compounds read low",1.02
same,normalized growth,"locus YJL095W, strain BCK1, active compounds read low",1.01 and 0.989
same,normalized growth,"locus YJL115W, strain asf1, active compounds read low",1.01
same,normalized growth,"locus YJL129C, strain trk1, active compounds read low",0.994
same,normalized growth,"locus YJL134W, strain LCB3, active compounds read low",1.01
same,normalized growth,"locus YJL154C, strain vps35, active compounds read low",1.02
same,normalized growth,"locus YJL164C, strain tpk1, active compounds read low",1.02
same,normalized growth,"locus YJL166W, strain qcr8, active compounds read low",1.03
same,normalized growth,"locus YJL168C, strain set2, active compounds read low",1
same,normalized growth,"locus YJL187C, strain SWE1 (second series), active compounds read low",1.01
same,normalized growth,"locus YJL187C, strain SWE1, active compounds read low",1.02
same,normalized growth,"locus YJR043C, strain POL32, active compounds read low",1.02
same,normalized growth,"locus YJR066W, strain TOR1, active compounds read low",0.933
